Laboratory results as given in PubChem BioAssay.
Calls of active or inactive are those of the source.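 Rule for the calls, unless noted: active = inhibition of the reporter signal at or above 50%; inactive = inhibition below 50%.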

Assays:
[1] = inhibitors of TNFa-induced NFkB p65 translocation, primary screen, imaging, HUVEC, MLSMR starter and 10KST1 sets (AID 438;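 active = inhibition above 20% together with a positive visual image hit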;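 note: compound added about 3h40 before a 20 min TNFalpha stimulation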;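 for inhibition: signal is the nuclear over cytoplasmic p65 intensity ratio per well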); details: HUVEC TNFa-induced p65 nuclear translocation; cell count: measured here: nuclei count (cytotoxicity indicator), at 2.08 µM; inhibition: at 2 µM, stronger effect = higher value, 0% TNFa-plus-vehicle, 100% no-TNFa wells
[2] = reduction of polyQ htt aggregates in cells – imaging, exon1htt(103Q)mCFP cells, high-content imaging, primary screen (AID 483;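 active = visual image review flags a hit and inhibition of aggregation exceeds 20%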;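 note: compound exposure lasted 3 days before fixation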;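 for nuclei count: percent of the per-plate median nuclei count of sample wells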); details: exon1htt(103Q)mCFP cell line, aggregate imaging, at 2 µM; inhibition of aggregation: stronger effect = higher value; nuclei count: measured here: cell count, toxicity
[3] = endothelial E-selectin expression blockers – imaging, HUVEC, immunofluorescence, MLSMR starter and 10KST1 sets, primary screen (AID 487;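 active = visually confirmed hit in the image check and inhibition above 20%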;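 for inhibition: signal is fraction of cell area covered by stained E-selectin grains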;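 for nuclei count: 100% = median nuclei count of all wells on the same plate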); details: HUVEC TNFalpha-induced E-selectin immunofluorescence imaging, at 2 µM; inhibition: stronger effect = higher value; nuclei count: measured here: cell number, toxicity
[4] = target: Voltage-gated potassium channel subunit beta-2 (Rattus norvegicus) (UniProt P62483); test: inhibitors of rat Kvbeta2 reductase activity – biochemical, NADPH fluorescence, primary screen (AID 622;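 active = fluorescence slope higher than the sample average by over 3 SD, cut at about -0.22 in these data, passing the limit was not always enough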;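 note: slope of raw intensity against log time taken from 70 to 1610 s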); details: recombinant KvBeta, 4-cyanobenzaldehyde reduction, at 10 µM, stronger effect = higher value
Sequence of Voltage-gated potassium channel subunit beta-2 (Rattus norvegicus) (P62483 whole entry, looked up): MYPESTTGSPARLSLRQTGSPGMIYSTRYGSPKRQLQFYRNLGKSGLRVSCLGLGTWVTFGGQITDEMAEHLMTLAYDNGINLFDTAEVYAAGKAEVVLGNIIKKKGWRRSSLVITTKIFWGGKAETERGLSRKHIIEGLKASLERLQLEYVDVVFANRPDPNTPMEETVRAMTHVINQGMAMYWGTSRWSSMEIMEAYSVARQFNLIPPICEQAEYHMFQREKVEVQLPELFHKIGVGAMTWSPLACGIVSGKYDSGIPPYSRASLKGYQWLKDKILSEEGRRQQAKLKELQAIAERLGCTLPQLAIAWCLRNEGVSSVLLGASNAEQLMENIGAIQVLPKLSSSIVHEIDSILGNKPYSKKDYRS

[5] = target: Voltage-gated potassium channel subunit beta-2 (Rattus norvegicus) (UniProt P62483); test: enhancers of rat Kvbeta2 NADPH turnover – biochemical, NADPH fluorescence, primary screen (AID 623;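 active = NADPH fluorescence slope more negative than the mean of all samples by about 3 SD, 99.7% confidence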;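 note: fluorescence intensity change per second fitted from 20 to 320 s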); details: Recombinant KvBeta, NADPH fluorescence decrease slope, 10 min; at 10 µM; stronger effect = lower value
[6] = target: Alpha-2C adrenergic receptor (Homo sapiens) (UniProt P18825); test: compounds altering alpha2C-coupled GIRK flux – cell-based, HEK293 alpha2C/GIRK1/2, thallium flux, primary screen (AID 624;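 active = fluorescence slope after compound addition differing from the mean of all screened samples at 99.7% confidence, in either direction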;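 note: slope of fluorescence ratio to pre-addition baseline per second over 15 to 24 s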); details: thallium flux BTC fluorescence, at 10 µM, actives lie on both sides
Sequence of Alpha-2C adrenergic receptor (Homo sapiens) (P18825 whole entry, looked up): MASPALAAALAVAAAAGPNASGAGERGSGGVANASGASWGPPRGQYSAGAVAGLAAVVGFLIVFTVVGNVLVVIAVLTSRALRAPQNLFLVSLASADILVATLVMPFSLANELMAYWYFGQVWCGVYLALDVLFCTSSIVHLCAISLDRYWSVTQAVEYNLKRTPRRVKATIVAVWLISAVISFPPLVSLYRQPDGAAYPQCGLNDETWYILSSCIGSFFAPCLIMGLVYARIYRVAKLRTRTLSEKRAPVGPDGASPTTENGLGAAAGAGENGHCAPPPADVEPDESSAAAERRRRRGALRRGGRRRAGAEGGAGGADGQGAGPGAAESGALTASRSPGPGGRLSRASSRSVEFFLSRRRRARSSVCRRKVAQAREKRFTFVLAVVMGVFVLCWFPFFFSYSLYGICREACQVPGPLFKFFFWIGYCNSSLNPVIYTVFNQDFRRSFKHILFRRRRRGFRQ

[7] = blockers of RIG-like receptor reporter activation – cell-based, Sendai virus stimulus, luciferase, 10K MLSCN set, TLR/RLR signaling modifier project, primary screen (AID 602276;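 active = inhibition at or above 50% at 10 µM; inactive = inhibition below 50%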;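 note: firefly luciferase from ISG56 promoter only with Renilla not read in this screen; 0% = Sendai virus plus DMSO and 100% = medium plus DMSO without virus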); details: HEK293 RL24 IRF3 luciferase reporter, at 10 µM, stronger effect = higher value
[8] = TLR3 IRF3 reporter activation blockers – cell-based, poly I:C stimulus, luciferase, 10K MLSCN set, primary screen (AID 602277); details: HEK293-TLR3 RL24 IRF3 luciferase reporter, at 10 µM, stronger effect = higher value

Compound	cell count [1]	inhibition [1]	inhibition of aggregation [2]	nuclei count [2] [%]	inhibition [3]	nuclei count [3] [%]	fluorescence slope [4]	NADPH fluorescence slope [5]	slope [6]	inhibition [7]	inhibition [8]
CCOC(=O)c1sc(NC(=O)c2noc3c2CCCC3)c(C(=O)OCC)c1C	688	-2.9% (inactive)	-14.8% (inactive)	120	-47.9% (inactive)	87.6	-0.549 (inactive)	1e-05 (inactive)	0.0086 (inactive)	2.17% (inactive)	6.46% (inactive)
COc1ccc(C2CC(c3ccc(Cl)cc3Cl)Nc3nc(N)nn32)cc1 (centres undefined)	578	2.3% (inactive)	-1.8% (inactive)	105	-10.3% (inactive)	102	-0.593 (inactive)	1.1e-05 (inactive)	0.00847 (inactive)	13.9% (inactive)	36.6% (inactive)
Cc1ccsc1C(C(=O)NC1CCCCC1)N(C(=O)Cc1cccs1)C1CC1 (centres undefined)	500	0% (inactive)	16.1% (inactive)	86.8	-62.9% (inactive)	94.1	-0.35 (inactive)	-4.8e-05 (inactive)	0.00468 (inactive)	15.2% (inactive)	36% (inactive)
CN(C(=O)C1CCCO1)c1nnc(-c2ccncc2)s1 (centres undefined)	279	-2.1% (inactive)	4.6% (inactive)	103	-10.8% (inactive)	103	-0.322 (inactive)	-4.6e-05 (inactive)	0.00538 (inactive)	-12% (inactive)	-17.4% (inactive)
COc1cc2c(cc1OC)-c1nnc(-c3cccs3)n1C(C)(C)C2	814	1.2% (inactive)	-30.2% (inactive)	106	-58.9% (inactive)	114	-0.601 (inactive)	-1.8e-05 (inactive)	0.00581 (inactive)	6.77% (inactive)	18.5% (inactive)
CCSc1nnc(NC(=O)C2CCCN(S(=O)(=O)c3cnc[nH]3)C2)s1 (centres undefined)	577	-0.5% (inactive)	10% (inactive)	101	-101% (inactive)	125	-0.537 (inactive)	-2.1e-05 (inactive)	0.00708 (inactive)	9.63% (inactive)	21.5% (inactive)
Cc1oc2c(CN3CCOCC3)c(O)ccc2c(=O)c1-c1ccc(Br)cc1	543	1.4% (inactive)	6.2% (inactive)	105	-0.5% (inactive)	113	-0.0886 (active)	3.7e-06 (inactive)	0.00357 (inactive)	-3.85% (inactive)	26.2% (inactive)
O=C(CSc1nnc2ccccn12)NCCN1C(=O)CSC1=O	701	-2.8% (inactive)	-2.4% (inactive)	94.1	-218% (inactive)	130	-0.608 (inactive)	-5.5e-06 (inactive)	0.00611 (inactive)	7.75% (inactive)	2.81% (inactive)
CCOC(=O)N1CCC(n2c(=S)[nH]c3cc(OC)c(OC)cc3c2=O)CC1	471	4.8% (inactive)	-23.4% (inactive)	108	-6.8% (inactive)	105	-0.631 (inactive)	4.7e-05 (inactive)	0.00633 (inactive)	14.4% (inactive)	23.2% (inactive)
CCOC(=O)N1CCN(C(=O)CSc2cc(C)nc3c(-c4ccccc4OC)c(C)nn23)CC1	543	-9.8% (inactive)	-34.4% (inactive)	122	14.7% (inactive)	110	-0.54 (inactive)	1.2e-05 (inactive)	0.00377 (inactive)	-11.1% (inactive)	-5.36% (inactive)
C=CCSc1nnc(NC(=O)c2ccc(S(=O)(=O)NCC3CCCO3)cc2)s1 (centres undefined)	245	5.1% (inactive)	-8.6% (inactive)	88.4	-146% (inactive)	114	-0.496 (inactive)	-4.8e-05 (inactive)	0.00603 (inactive)	4.11% (inactive)	11% (inactive)
CCOC(=O)c1cc(CC)sc1NC(=O)CCC(=O)O	415	-3.2% (inactive)	3% (inactive)	99.8	-75.3% (inactive)	109	-0.433 (inactive)	-4.9e-06 (inactive)	0.00617 (inactive)	22% (inactive)	26.5% (inactive)
COCCCN1C(=O)C(=O)/C(=C(/O)c2ccc(OCC(C)C)cc2C)C1c1cccnc1 (centres undefined)	299	-2.4% (inactive)	-8.7% (inactive)	109	-28.7% (inactive)	110	-0.463 (inactive)	5.8e-06 (inactive)	0.00417 (inactive)	7.86% (inactive)	23.2% (inactive)
Cn1cccc1Cc1nnc(SCC(=O)Nc2ccc(F)cc2)n1-c1ccc(F)cc1	843	1.4% (inactive)	-2.2% (inactive)	95.4	-45.2% (inactive)	116	-0.592 (inactive)	-1.8e-05 (inactive)	0.00531 (inactive)	10.5% (inactive)	27.7% (inactive)
